Experimental data reported in PubChem BioAssay (NCI).
Where “and” joins values, the source holds several entries; their conditions need not be identical. Identical values can stand only once. The panel holds about 83,000 compounds, 20% with a hit somewhere; the sample as a whole holds those more often.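 Growth was measured after 48 h exposure to one concentration of compound in 96-well plates. Values under 10 count as active.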 Calls of active or inactive are those of the source.

Assays:
Assay in all cases: NCI-60 one-dose screen, 48 h (100 = growth as untreated, 0 = no growth, -100 = all killed)
SR leukemia = test system: SR leukemia
RPMI-8226 leukemia = test system: RPMI-8226 leukemia
OVCAR-8 ovarian = test system: OVCAR-8 ovarian
OVCAR-5 ovarian = test system: OVCAR-5 ovarian
OVCAR-4 ovarian = test system: OVCAR-4 ovarian
SK-OV-3 ovarian = conditions: 10 µM unless noted
IGROV1 ovarian = test system: IGROV1 ovarian
OVCAR-3 ovarian = test system: OVCAR-3 ovarian
HS 578T breast = test system: HS 578T breast
NCI/ADR-RES ovarian = test system: NCI/ADR-RES ovarian
T-47D breast = test system: T-47D breast
BT-549 breast = test system: BT-549 breast
MDA-MB-435 melanoma = test system: MDA-MB-435 melanoma
SW-620 colon = test system: SW-620 colon
MCF7 breast = test system: MCF7 breast
HCT-116 colon = test system: HCT-116 colon
HCC-2998 colon = conditions: 10 µM unless noted
KM12 colon = conditions: 10 µM unless noted

Measured: growth

O=C(CN1CCOCC1)N1CCOCC1
inactive: SR leukemia; 10 µM unless noted 94.5% and 97.8% | RPMI-8226 leukemia; 10 µM unless noted 96.3% and 106% | OVCAR-8 ovarian; 10 µM unless noted 109% and 104% | OVCAR-5 ovarian; 10 µM unless noted 115% and 91.5% | OVCAR-4 ovarian; 10 µM unless noted 113% and 114% | SK-OV-3 ovarian 110% and 96.3% | IGROV1 ovarian; 10 µM unless noted 117% and 115% | OVCAR-3 ovarian; 10 µM unless noted 115% and 128% | HS 578T breast; 10 µM unless noted 111% and 106% | NCI/ADR-RES ovarian; 10 µM unless noted 107% and 114% | T-47D breast; 10 µM unless noted 110% and 101% | BT-549 breast; 10 µM unless noted 96.9% | MDA-MB-435 melanoma; 10 µM unless noted 116% and 101% | SW-620 colon; 10 µM unless noted 105% and 109% | MCF7 breast; 10 µM unless noted 110% and 105% | HCT-116 colon; 10 µM unless noted 104% and 107% | HCC-2998 colon 104% and 105% | KM12 colon 110% and 106%

O=[N+]([O-])c1ccc2nc3c4ccccc4c4ccccc4c3nc2c1
active: OVCAR-4 ovarian; 10 µM unless noted 8.96%
inactive: SR leukemia; 10 µM unless noted 56.6% | RPMI-8226 leukemia; 10 µM unless noted 59.4% | OVCAR-8 ovarian; 10 µM unless noted 65.9% | OVCAR-5 ovarian; 10 µM unless noted 91.7% | SK-OV-3 ovarian 100% | IGROV1 ovarian; 10 µM unless noted 58.8% | OVCAR-3 ovarian; 10 µM unless noted 72.9% | HS 578T breast; 10 µM unless noted 79.9% | NCI/ADR-RES ovarian; 10 µM unless noted 58.9% | T-47D breast; 10 µM unless noted 67.9% | BT-549 breast; 10 µM unless noted 86.9% | MDA-MB-435 melanoma; 10 µM unless noted 95% | SW-620 colon; 10 µM unless noted 63.4% | MCF7 breast; 10 µM unless noted 65% | HCT-116 colon; 10 µM unless noted 33.6% | HCC-2998 colon 89.8% | KM12 colon 89.3%

CNC(=O)c1cc(Oc2ccc(CC(=O)Nc3cc(C(C)(C)C)nn3C)cc2)ccn1
inactive: SR leukemia; 1 µM 82.7% | SR leukemia; 30 µM 48.9% | RPMI-8226 leukemia; 1 µM 46.2% | RPMI-8226 leukemia; 10 µM 62.6% | OVCAR-8 ovarian; 1 µM 72.5% | OVCAR-8 ovarian; 10 µM 71.8% | OVCAR-8 ovarian; 30 µM 70.6% | OVCAR-5 ovarian; 1 µM 104% | OVCAR-5 ovarian; 10 µM 116% | OVCAR-5 ovarian; 30 µM 98.9% | OVCAR-4 ovarian; 1 µM 58.7% | OVCAR-4 ovarian; 10 µM 44.7% | OVCAR-4 ovarian; 30 µM 83.4% | IGROV1 ovarian; 1 µM 75.1% | IGROV1 ovarian; 10 µM 85.6% | IGROV1 ovarian; 30 µM 90.5% | OVCAR-3 ovarian; 1 µM 81.9% | OVCAR-3 ovarian; 10 µM 69.6% | OVCAR-3 ovarian; 30 µM 109% | HS 578T breast; 1 µM 81.4% | HS 578T breast; 10 µM 65.4% | HS 578T breast; 30 µM 83.5% | NCI/ADR-RES ovarian; 1 µM 85.3% | NCI/ADR-RES ovarian; 10 µM 76% | NCI/ADR-RES ovarian; 30 µM 53.7% | T-47D breast; 1 µM 57.4% | T-47D breast; 10 µM 44.7% | T-47D breast; 30 µM 51.7% | BT-549 breast; 1 µM 72.6% | BT-549 breast; 10 µM 82.4% | BT-549 breast; 30 µM 81% | MDA-MB-435 melanoma; 1 µM 78.1% | MDA-MB-435 melanoma; 10 µM 61.8% | MDA-MB-435 melanoma; 30 µM 67.9% | SW-620 colon; 1 µM 106% | SW-620 colon; 10 µM 87.2% | SW-620 colon; 30 µM 97.8% | MCF7 breast; 1 µM 61.4% | MCF7 breast; 10 µM 53.5% | MCF7 breast; 30 µM 44.4% | HCT-116 colon; 1 µM 65% | HCT-116 colon; 10 µM 33.9% | HCT-116 colon; 30 µM 47.4%

O=C(N/N=C/c1ccc2c(c1)OCO2)c1ccncc1
inactive: SR leukemia; 10 µM unless noted 113% and 134% | RPMI-8226 leukemia; 10 µM unless noted 111% and 103% | OVCAR-8 ovarian; 10 µM unless noted 100% and 109% | OVCAR-5 ovarian; 10 µM unless noted 98.7% and 113% | OVCAR-4 ovarian; 10 µM unless noted 103% and 98.7% | SK-OV-3 ovarian 101% and 104% | IGROV1 ovarian; 10 µM unless noted 88.7% and 86.6% | OVCAR-3 ovarian; 10 µM unless noted 106% and 96.5% | HS 578T breast; 10 µM unless noted 103% and 102% | NCI/ADR-RES ovarian; 10 µM unless noted 101% and 106% | T-47D breast; 10 µM unless noted 112% and 102% | BT-549 breast; 10 µM unless noted 103% and 102% | MDA-MB-435 melanoma; 10 µM unless noted 108% and 112% | SW-620 colon; 10 µM unless noted 93.6% and 98.3% | MCF7 breast; 10 µM unless noted 107% and 86.8% | HCT-116 colon; 10 µM unless noted 105% and 101% | HCC-2998 colon 103% and 113% | KM12 colon 91.9% and 103%
